Experimental data reported in PMC5540273 (PLoS ONE, 2017).

Key:
Conditions in all cases: concentration: 1 μM, replicates: in singlicate; n = 1
FAK = test system: T1, FAK
T1 construct: gene PTK2

FER = test system: FER
FES = test system: FES
FGFR1 = test system: FGFR1
FGFR2 = test system: FGFR2
FGFR3 = test system: FGFR3
FGFR4 = test system: FGFR4
FGR = test system: FGR
FLT1 = test system: FLT1
FLT3-autoinhibited = test system: FLT3-autoinhibited
FLT3 = test system: FLT3
FLT4 = test system: FLT4
FRK = test system: FRK
FYN = test system: FYN
GAK = test system: GAK
GCN2(Kin.Dom.2,S808G) = test system: T2, GCN2(Kin.Dom.2,S808G)
T2 construct: gene EIF2AK4

GRK1 = test system: GRK1
GRK2 = test system: T3, GRK2
T3 construct: gene ADRBK1

GRK3 = test system: T4, GRK3
T4 construct: gene ADRBK2

GRK4 = test system: GRK4
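Note: KINOMEscan kinase panel screen.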

Compound	%Inh (FAK) [%]	%Inh (FER) [%]	%Inh (FES) [%]	%Inh (FGFR1) [%]	%Inh (FGFR2) [%]	%Inh (FGFR3) [%]	%Inh (FGFR4) [%]	%Inh (FGR) [%]	%Inh (FLT1) [%]	%Inh (FLT3-autoinhibited) [%]	%Inh (FLT3) [%]	%Inh (FLT4) [%]	%Inh (FRK) [%]	%Inh (FYN) [%]	%Inh (GAK) [%]	%Inh (GCN2(Kin.Dom.2,S808G)) [%]	%Inh (GRK1) [%]	%Inh (GRK2) [%]	%Inh (GRK3) [%]	%Inh (GRK4) [%]
Cc1cccc(-c2nc(Nc3ccc4[nH]ncc4c3)c3ccccc3n2)n1 [GW857175]	0	11	0	5	0	0	0	0	12	32	13	6	3	0	0	5	3	40	0	10
Cc1ccccc1-n1cnc2c(N)ncnc21 [SKF-97510]	0	4	0	0	0	0	0	0	0	0	0	0	0	8	0	0	0	0	0	0
Cc1ccc(NC(=O)Nc2cccc(Cl)c2)cc1-c1ccc(C(=O)Nc2ccncc2)cc1 [GSK1398468]	0	6	9	0	0	7	5	30	25	14	1	18	47	8	5	0	0	0	23	0
COc1ccccc1CNC(=O)c1cc(C(=O)c2ccccc2C)c[nH]1 [GSK364507]	0	8	0	0	16	4	11	23	18	0	0	5	0	42	15	9	0	0	37	0
CS(=O)(=O)c1ccc(-c2c(-c3ncn[nH]3)sc(N3CCOCC3)c2C#N)cc1	0	14	42	32	9	5	0	40	13	2	0	0	8	0	0	11	25	26	26	0
O=C(Nc1ccccc1)Nc1cccc(Oc2ccc3nccn3n2)c1	0	0	0	13	9	0	0	18	96.8	0	4	67	0	0	0	14	0	0	0	23
COc1cc2nccc(Nc3ccc(NC(=O)c4ccc(C)cc4)c(O)c3)c2cc1OC.Cl [GW440132]	0	45	5	22	22	2	6	37	30	0	0	0	25	17	11	0	0	0	29	0
CC(C)(C)c1ccc(C(=O)Nc2cn3cc(Cl)ccc3n2)cc1	0	4	0	12	0	0	0	0	43	0	70	0	12	99.3	0	36	10	0	0	0
O=C(Nc1n[nH]c2nc(-c3nccs3)c(Br)cc12)C1CC1 [SB-742251]	0	0	12	0	0	0	10	29	36	0	88	8	2	3	0	0	1	0	27	0
CC1=C(C(=O)Nc2cc3cn[nH]c3cc2F)C(c2ccc(C(F)(F)F)cc2)CC(=O)N1 (stereo not drawn) [GSK429286]	0	4	0	0	3	17	8	24	17	0	0	11	18	26	0	14	5	27	73	10
O=c1cc(N2CCOCC2)nc2n(Cc3cccc(Cl)c3Cl)ccn12 [GSK2286295]	0	12	12	0	0	5	12	16	26	0	0	3	0	47	6	0	5	0	0	0
COc1cc(Nc2nccc(N3CCC(NC(=O)Nc4cc(C)ccc4C)C3)n2)cc(OC)c1OC (stereo not drawn) [GSK1379762]	0	0	0	5	11	30	0	14	22	0	36	14	8	0	28	3	0	0	10	20
Cn1ccc2ncnc(Oc3ccc(NC(=O)Nc4ccccc4)cc3)c21	8	16	5	14	0	0	11	0	89	48	97.4	15	11	4	4	11	0	0	11	0
CN(C)CCN(C)C(=O)c1cc(-c2ccncc2)c(-c2ccc(Cl)c(O)c2)o1.Cl.Cl [SB-710397]	0	0	0	0	0	5	0	16	43	0	0	7	43	0	29	0	4	0	54	0
Cc1cccc(-c2cc(Nc3ccncc3)c3ccccc3n2)n1 [GSK223675]	0	0	0	0	0	12	0	7	13	7	0	0	0	40	0	0	0	0	0	0
O=C(Nc1n[nH]c2cc(-c3cccc(F)c3F)ccc12)C1CC1 [SB-733894]	3	0	53	0	0	0	0	61	0	12	0	0	0	0	6	0	44	0	0	0
Cc1ccc(C(=O)Nc2ccc(Nc3ccnc4cc(-c5ccccn5)ccc34)cc2O)cc1.Cl [GW440146]	0	30	0	1	0	0	0	59	28	0	0	0	48	41	7	12	0	0	24	0
O=C1NC(=O)C(N2CCc3ccccc32)=C1c1ccccc1Cl [SB-373598]	0	34	15	7	15	33	9	21	6	0	2	20	20	18	0	4	19	0	0	24
Cc1cccc(-c2nc(Nc3ccncc3)c3ccccc3n2)n1 [GW855857]	31	0	13	5	7	2	6	31	0	0	0	1	15	13	0	0	0	0	0	0
COc1cccc(NC(=O)NC2CCN(c3ccnc(Nc4ccc(F)cc4)n3)C2)c1 (stereo not drawn) [GSK1379721]	0	0	0	0	0	6	1	0	11	0	3	0	0	25	3	0	0	0	18	0
Cc1cccc(-c2nc(-c3ccc(S(C)(=O)=O)cc3)sc2-c2ccnc(NCCc3ccccc3)c2)c1	0	0	0	5	1	0	0	0	18	0	0	7	66	0	0	16	11	0	6	0
